An excerpt weighted towards active compounds, which were near 3.7% of everything screened.
Bead autofluor = counter-screen for toxin protease inhibitors: compound fluorescence. compound autofluorescence counterscreen, microsphere flow cytometry; active compounds read high. fluorescence intensity (no concentration beside the values). actives 3.1% (n = 360,000). AID 624483; in the data active = fluorescence intensity above about 16000; inconclusive = no clear call, values can overlap the other calls
Anthrax LF inh2 = anthrax lethal factor protease inhibition; multiplex microsphere protease cleavage assay, LF; inhibition, % at 10 µM; actives 0.12% (n = 360,000); AID 588501; P15917; also: plate controls were buffer without enzyme for full effect and enzyme alone for no effect
BoNT A protease = BoNT A light chain protease inhibition. multiplex microsphere protease substrate cleavage, flow cytometry. inhibition, % at 10 µM. actives 0.17% (n = 360,000); also: plate controls were buffer without enzyme for full effect and enzyme alone for no effect
BoNT F protease = inhibitors of Botulinum neurotoxin F light chain protease; actives 0.22% (n = 360,000); inhibition, % at 10 µM; AID 588497; Multiplex microsphere protease cleavage assay, flow cytometry; in the data active = inhibition above about 35%, passing the limit was not always enough; inconclusive = no clear call, values can overlap the other calls; also: plate controls were buffer without enzyme for full effect and enzyme alone for no effect
BH1578 lux ind = quorum light induction in luxS cqsA deficient V. cholerae. V. cholerae BH1578 lux reporter, luminescence, 6 h. activation, % at 18.7 µM. actives 0.16% (n = 350,000); in the data active = activation mostly above about 9.7%, no sharp cut-off; inconclusive = no clear call, values can overlap the other calls; inactive = mostly below about 3.7%
BJeLR lethal = BJeLR cell viability loss. BJeLR (HRASV12) viability, CellTiter-Glo ATP luminescence, 48 h. inhibition, % (test concentration not listed). actives 0.17% (n = 300,000). AID 1554; in the data active = inhibition above about 50%; inconclusive = no clear call, values can overlap the other calls
Starred values were filed as active, the others as inactive; i = inactive; ? = inconclusive; . = no result shown; ! = not active in a repeat. Rule as the data show it, unless noted: active = inhibition above about 30%; inconclusive = no clear call, values can overlap the other calls; inactive = below that.

SMILES | Bead autofluor | Anthrax LF inh2 | BoNT A protease | BoNT F protease | BH1578 lux ind | BJeLR lethal
CCCCn1nnnc1C(c1cc2ccccc2o1)N1CCN(c2ncccc2C#N)CC1 (stereo not drawn) | 6096 | 1 | -1 | -6 | . | .
Cc1cc(NC(=O)CSc2nnc3ccc(-c4ccc(F)cc4)nn23)no1 | ? | ? | ? | ? | 0 | 4
Cc1ccc2cc(CN(Cc3nnnn3C3CCCC3)C3CCCCC3)c(=O)[nH]c2c1C | 5570 | 2 | 3 | 26 | -2 | 0
Cc1ccc(Nc2nc(N)nc(CN3CCN(C)CC3)n2)cc1 | 3047 | -1 | 0 | -5 | 0 | -6
O=S(=O)(c1cccc(-n2cnnn2)c1)N1CCOCC1 | 5253 | -2 | 0 | 0 | -5 | -14
CCOc1ccccc1NC(=O)CN(c1cc(C)cc(C)c1)S(=O)(=O)c1c(C)noc1C | 5010 | -2 | 0 | -2 | 0 | -4
CCCCNC(=O)C1(C)CCC(=O)N1c1cc(C(C)(C)C)nn1C (stereo not drawn) | 5842 | 4 | 0 | 1 | . | .
COc1ccc(C2=NO[C@@H]3C(=O)N(C4CCCCC4)C(=O)[C@H]23)cc1OC | 22002* | -1 | 1 | 4 | 6 | 1
Cn1c(=O)n(CC(=O)Nc2cccnc2)c2ccccc21 | 8502 | -3 | -1 | 3 | 0 | 11
CCCCN(C=O)c1c(CC)nc2c(OCc3ccc(Cl)cc3)cccn12 | 3767 | -5 | 0 | -6 | 0 | .
CC(C)(C)c1ccc(CC(=O)N2CCC2(C)C(=O)NCc2ccc3c(c2)OCO3)cc1 (stereo not drawn) | 3985 | 0 | -1 | 1 | -4 | .
O=C(Nc1ccccc1F)c1ccc2sc([C@@H]3O[C@H](CO)[C@H](O)[C@H](O)[C@H]3O)nc2c1 | 3775 | 1 | 0 | -2 | i | .
COc1ccc2c(c1)[nH]c1c(=O)n(CC3CCCO3)cnc12 (stereo not drawn) | 17272* | -2 | -2 | -2 | -1 | -13
N[C@@H](Cc1c[nH]c2ccccc12)c1nnc(SCc2ccc(F)cc2)o1 | 24676* | -3 | ? | -4 | i | -14
Cn1ccnc1SCC(=O)c1c(N)n(C)c(=O)n(C)c1=O | 3313 | -5 | 0 | 1 | i | .
COc1ccc(CNCC(O)(c2ccccc2)c2ccc(F)cc2)cc1 (stereo not drawn) | 4049 | 2 | 0 | 0 | i | 22
COCCN(C(=O)c1ccc(C)c(S(=O)(=O)N2CCOCC2)c1)c1c(N)n(CC(C)C)c(=O)[nH]c1=O | 4065 | -3 | 0 | -8 | -1 | .
CCn1nnc(C(=O)O)c1C(=O)O | 16922* | -5 | ? | -4 | i | 2
CN(C)c1ncnc2c1ncn2[C@H]1CN(Cc2ccc(Cl)cc2)C[C@@H](CO)O1 | 3554 | 0 | 0 | 1 | i | .
Clc1ccc(-n2cnc3c(Cl)ncnc32)cc1Cl | 4159 | -3 | 0 | 1 | . | .
Cc1cccc(NC(=S)N/N=C/c2ccc([N+](=O)[O-])s2)c1 | 3008 | 52* | 88* | 20 | i | 2
Nc1ccc2c(c1)C(=O)c1ccccc1C2=O | . | . | . | . | i | 3
CCOC(=O)N1CCN(C(=O)C2CC(c3cc(OC)ccc3OC)=NO2)CC1 (stereo not drawn) | 23965* | 1 | ? | -1 | -1 | .
Cc1ccccc1NC(=O)CNC(=O)N1CC(=O)Nc2ccccc21 | 3068 | -5 | -1 | -4 | -1 | .
CCOC(=O)c1c(C)[nH]c(C(=O)OCC(=O)Nc2cc(Cl)ccc2OC)c1C | 16877* | -5 | -3 | -5 | i | 3
COCCn1c(=S)[nH]c2cc(C(=O)NC3CCCCC3C)ccc2c1=O (stereo not drawn) | 3534 | -4 | 0 | 2 | 0 | .
CCOC(=O)CN1C(=O)CSc2ccccc21 | 24381* | 1 | -3 | -6 | 1 | 4
COC(=O)C1CCN(C(=O)c2ccc(Cl)c(S(=O)(=O)NCc3cccnc3)c2)CC1 | 23363* | -3 | ? | -4 | -1 | .
CCOc1c(C)cc(-c2ncccc2O)cc1C | 22538*! | -2 | -1 | -4 | i | 11
CCN(CC)C(=O)c1cccc(-c2csc(C(O)c3ccc(F)c(F)c3)n2)c1 (stereo not drawn) | 3839 | -4 | 0 | -5 | i | .
